# Assay results published in the supplement of paper PMC6555819.
# Tested on: VDR:RXRa (NR concentration 270 nM, RXRa partner concentration 90 nM)
# Assay: PBM binding z-score (relative to random genomic background probes); higher = stronger binding; sequences stand for … in GC…GCGATTGACAGCGTAGAATGAAGG
# Description: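 Protein-binding microarray (Agilent 4x180K custom design, double-stranded 60-nt probes: 5' GC cap, 34-nt variable region, 24-nt constant primer region; full probe sequence given). Purified or IVT nuclear receptor:RXRα heterodimers (3:1 NR:RXRα, mostly 270:90 nM) or homodimers were incubated for 1 h in PBS with 2% milk and no ligand, then detected with Alexa488 antibodies. Fluorescence from o1-orientation probes (~5 replicates averaged) was converted to z-scores against 500 random hg19 background probes. Variable regions are seed direct-repeat (DR0–DR5) sites, all their single-nucleotide variants and half-site ablations.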
row,Sequence,PBM binding z-score
1,ACTATTAGCTGAGACGAGGGCAACCGATAGGTTG,0.232
2,GCTGCTAGGTCAGTTTGGTCAGCTAACGGGTACG,0.529
3,CTACCAAGGTGAACAAGGTCGTCGATTACTATTC,5.98
4,CCTACTGGGCCACGAAAAGTCATTGATTCAGTGA,-0.413
5,CATACTAGGTCACAGAGGTCAAAGTCCGTGCGTA,7.98
6,CCTCGCAGGCCAATCTGGGTCACTCAAGGCTTGA,0.596
7,CCTCGGAGGACAGAAGGTCAGAACTGTCCGCTTT,0.995
8,AATACAGGGTCATTGTAGGCCAGAGTACGCACAG,5.08
9,TCTAGTAGATCAATAGAGGTTAAGAAAGTGCGCT,1.84
10,TCTAGCAGGCCAGAGGGTCACTCAAGAGGTACGG,1.28
11,ACTAGCAGGCCAAGGGTTACTCAAGATTAGTCCG,0.0944
12,ACTAGCAGGCCAAGTTTGGGTCACTTAAACAAAG,0.715
13,CAAACTAAGTCACCGGAAGGTCAAAGTCCGCATG,3.59
14,ACAGACAGGTGAGTGAAGGTAACTTAGCTGGACG,-0.357
15,ACTCACGGGTCAACGAGGTTATAGCACGCGTATA,7.63
16,CCTCGGGGGACAGAAGGTCAGAGCTGTCCGCTTT,2.3
17,CCAGACAGGTGAAAAGGTAACTCAGCCTCGATTA,0.369
18,GCGACTGGTGCATCAGCAGGTTACCATAACTTAA,-0.435
19,ACAGACAGGTGATCAAGGTAACTCAGGCTATCAT,0.483
20,TAGCCTAGGTCATTGGGCCAGTATCGTACGCATC,2.37

row,Sequence,PBM binding z-score
1,ATCGAAGGGTCGAGGTGAGTATAGAGAAAGGGAA,1.37
2,CCTTACCGGTCACTCCAGGTTATAGCATCGGAGT,1.46
3,TCGAGTAGGTTAGGGGCATTCAAAATGGCGTCGA,0.856
4,CCTTACGGGTCACTGTCAGGTTATAGCATTTGGA,3.87
5,TGTCAAACTTCAAAGGTAACGTAAGTATCCACAC,0.41
6,CGTCCAAGGTCAAGGACAGTGAAAGAGACTCGAA,3.75
7,CAAACTAGGCCACCGGAAGGTCAAAGTCCGCATG,3.2
8,TTACCAAGGCGAGCTGAGGTCGTTGATCCAACTC,1.63
9,TCTTGTAGATCAATAGTGGTTAAGAAAGTGCGCT,0.673
10,TCATATAGGTAAATGCTAAGTGAAAGTCCGATCT,0.987
11,TTACCAAGGTGAAAGGTCGTCGATGCACGCCTTG,3.09
12,CGTCCACGGTCATAGGAGGTCAGTGAAGACAGAT,3.27
13,TCTTGCAGATCAAAGGTTAAGAAAGCCGAAGCCT,1.3
14,CCTACTGGGCCACGACAGGTCATTGATTCAGTGA,1.32
15,AGAATGCGGTTATTAAGATCAGGGAATTGCGGTC,-0.302
16,CAAACTAGGCCACGAAAGGTCAAAGTCGAATGAC,4.9
17,ATCGACAGGTCGAGGTGAGTATAGAGAAAGGGAA,0.389
18,CCTAGCAGGCCAGGGTCTCTCAAGCATTTCGCTT,-0.712
19,ACTCGGAGGACAAAGGGCAGAGCTACGCCAGTGA,-0.214
20,GATACAAGGTCAAGGCCAGAGTACGCGTATTGAT,4.39
